The values below come from PubChem BioAssay (Tox21).

The source made the active and inactive calls. Calls follow the shape of the dose curve; as a rule, active = well fitted curve in the direction sought with a large enough effect in the repeat runs; inconclusive = weak or mixed curves; inactive = flat fitted curve, though single readings scatter.
% is scaled to controls: 0 for no effect and ±100 for the full control effect.

The assay can be described thus: qHTS assay to test for compound auto fluorescence at 460 nm (blue) in HepG2 cells (AID 720687). The conditions noted are these: autofluorescence 405/460 nm, 1 h; series mostly up to 91.3 µM. The source says:
U.S. Tox21 Program National Center for Advancing Translational Sciences [NCATS] NIH Chemical Genomics Center [NCGC] U.S. Environmental Protection Agency [EPA] National Institutes of Environmental Health Sciences [NIEHS] National Toxicology Program [NTP] U.S. Food and Drug Administration [FDA] Tox21 Assay Overview: Compound auto fluorescence often interferes with screening of the compound library against various biological targets and signaling pathways. Some of these compounds may have fluorophoric properties. Such properties may interfere with the assay outputs resulting in false positives and/or negatives. To decrease such complications and ensure the compound activities are relevant in terms of biological response, the Tox21 10K compound library was screened for auto fluorescence. From the fluorophores used as reporter signals in our screening assays, the auto fluorescence equivalencies of compounds against three fluorophores have been evaluated: Triamterene, Fluorescein and Rose Bengal sodium for blue, green and red fluorescence, respectively. The fluorescence intensities were measured using Excitation/Emission wavelengths at 405/460nm, 485/535nm and 540/590nm for blue, green and red labels, respectively. This assay includes the blue fluorescence data.
Tox21 Assay Protocol Summary: 2,000 HepG2 cells in 5 uL of culture medium (MEM containing 10% FBS) per well were dispensed into black wall/clear bottom 1536-well plates using a Multidrop Combi Dispenser (ThermoFisher Scientific, Waltham, MA). The assay plates were incubated overnight at 37 C to allow cell attachment to the well bottom, followed by the transfer of 23 nL compound or DMSO vehicle by a pintool work station (Kalypsys , San Diego, CA). After the assay plates were incubated for 1 hr at 37 C and 5% CO2, fluorescence intensities in the assay plates were measured by an Envision (PerkinElmer, Shelton, CT) plate reader using three labels for measuring blue, green and red fluorescence at […] 460, 535 and 590 nm respectively.
Regarding `O=C(O)CC(C(=O)O)S(=O)(=O)O` (stereo not given), the molecule was called inactive. Turning to `COc1cc(C(=O)NCc2ccc(OCCN(C)C)cc2)cc(OC)c1OC`, the fluorescence, % of fluorescent control is 0.157% [at 18.6 µM] (inactive). On the same count and under the same terms, the figure for `COc1cc(C)nc(-n2nc(C)cc2OC)n1` is -0.112% [at 18.6 µM] (inactive). In the case of `C=CCCC(=O)O`, the outcome was inactive. On the same count and under the same terms, the entry for `CCCCCCC#CC(=O)OC` is “inactive”; for `Clc1cc(Cl)cc(Cl)c1` it is “inactive”; for `COc1c(N2CCNC(C)C2)c(F)cc2c(=O)c(C(=O)O)cn(C3CC3)c12` (stereo not given) it is “inactive”. Consider `CCO[Si](OCC)(OCC)c1ccccc1`, for which the outcome was inactive. Same read-out and setting: the entry for `CC1OC1C1CCC2(C)OC2C1` (stereo not given) is “inactive”; for `O=S(=O)(O)c1cccc(S(=O)(=O)O)c1` it is “inactive”; for `CCOC(=O)c1cnc2c(cnn2CC)c1NN=C(C)C` it is “inactive”. Same read-out and setting: the value for `CC(N)C12CC3CC(CC(C3)C1)C2` (stereo not given) was “inactive”; that for `O=C(CO)[C@@H](O)[C@H](O)[C@H](O)CO` was “inactive”. Take `CCCCOCCOC(=O)COc1cc(Cl)c(Cl)cc1Cl`: the molecule was called inactive.

With `CC12CCC(C(=O)C1=O)C2(C)C` (stereo not given), the molecule was classed as inactive. As to `CCC1C(=O)OCC1Cc1cncn1C` (stereo not given), the molecule was called inactive. Same read-out and setting: the value for `C[N+]1(C)[C@@H]2CC(OC(=O)[C@H](CO)c3ccccc3)C[C@H]1[C@@H]1O[C@@H]12` (stereo not given in full) was “inactive”. Consider `NCCCC[C@H](N[C@@H](CCc1ccccc1)C(=O)O)C(=O)N1CCC[C@H]1C(=O)O`, for which the fluorescence, % of fluorescent control was 0.0286% [at 18.6 µM] (inactive). Take `CC(=O)C1CCCCC1=O` (stereo not given): the outcome was inactive. On the same count and under the same terms, the entry for `CC1=C(C/C=C(\C)CCC[C@H](C)CCC[C@H](C)CCCC(C)C)C(=O)c2ccccc2C1=O` is “inactive”; for `CCCO[Si](OCCC)(OCCC)OCCC` it is “inactive”. For the molecule `CCCCOCCOC(=O)CCCCCCCCC(=O)OCCOCCCC`, the call was inactive.

With `O=[N+]([O-])c1ccc(/C=N\O)o1`, the call was inactive.

As for `CCCOC(=O)CC`, the molecule was classed as inactive.

Regarding `CCCCCCC1CCC(=O)O1` (stereo not given), the result was inactive. With `CC[N+](CC)(CC)CCOc1cccc(OCC[N+](CC)(CC)CC)c1OCC[N+](CC)(CC)CC`, the molecule was called inactive. On the same count and under the same terms, the value for `c1coc(CNc2ncnc3nc[nH]c23)c1` was “inactive”; that for `CCCCCC(=O)OCCc1ccccc1` was “inactive”; that for `CC(C)NNC(=O)c1ccncc1` was “inactive”.

For the molecule `CCCCN(CCC(=O)OCC)C(C)=O`, the call was inactive. For `CC(=O)c1ccccc1[N+](=O)[O-]`, the molecule was classed as inactive. On the same count and under the same terms, the value for `Cc1ncc(COP(=O)(O)O)c(C=O)c1O` was “inactive”; that for `Nc1ccn([C@@H]2O[C@H](CO)[C@@H](O)C2(F)F)c(=O)n1` was “inactive”. As to `O=C(O)c1cn(C2CC2)c2cc(N3CCNCC3)c(F)cc2c1=O`, the fluorescence, % of fluorescent control was -0.0408% [at 18.6 µM] (inactive). On to `CCN1CCOCC1`, for which the molecule was classed as inactive.

Take `COC(=O)C1=C(C)NC(C)=C(C(=O)OC(C)C)C1c1cccc2nonc12` (stereo not given): the fluorescence, % of fluorescent control was 0.0339% [at 18.6 µM] (inactive).

Turning to `CC(C)(C)C(=O)Oc1ccc(S(=O)(=O)Nc2ccccc2C(=O)NCC(=O)O)cc1`, the call was inactive. Still for that read-out and setting: the entry for `C[N+](C)(CCOc1ccccc1)Cc1cccs1` is “inactive”; for `CN(C)C(=O)Oc1cccc([N+](C)(C)C)c1` it is “inactive”; for `C=CN1CCCCCC1=O` it is “inactive”.
